# Measurements: the supplement of paper PMC8728848
# About 410 targets per protein were measured; listed, in parts, are those with the strongest signals and a random draw of the rest.
# B1: IDGF2 (Drosophila melanogaster), Q9V3D4 (protein)
# chain: MKAWIWFTFVACLFAASTEAASNLVCYYDSSSYTREGLGKLLNPDLEIALQFCSHLVYGYAGLRGENLQAYSMNENLDIYKHQFSEVTSLKRKYPHLKVLLSVGGDHDIDPDHPNKYIDLLEGEKVRQIGFIRSAYDLVKTYGFDGLDLAYQFPKNKPRKVHGDLGLAWKSIKKLFTGDFIVDPHAALHKEQFTALVRDVKDSLRADGFLLSLTVLPNVNSTWYFDIPALNGLVDFVNLATFDFLTPARNPEEADYSAPIYHPDGSKDRLAHLNADFQVEYWLSQGFPSNKINLGVATYGNAWKLTKDSGLEGVPVVPETSGPAPEGFQSQKPGLLSYAEICGKLSNPQNQFLKGNESPLRRVSDPTKRFGGIAYRPVDGQITEGIWVSYDDPDSASNKAAYARVKNLGGVALFDLSYDDFRGQCSGDKYPILRAIKYRLHHHHHH
# What was measured:
# Experiment in all cases: glycan array binding signal (z-score within array); higher = stronger binding
# Settings in all cases: glycan notation: IUPAC condensed, linker removed
# [1] = molecular target: Fuc(a1-2)Gal(b1-3)[Fuc(a1-4)]GlcNAc
# Outline: (§1)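 From the Consortium for Functional Glycomics database, 3228 arrays were curated, keeping only those whose protein sequence was available. Binding is given as a within-array Z-score averaged across arrays sharing a protein sequence and across linkers. Negative Z-scores can be read as non-binding.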
# [2] = molecular target: Fuc(a1-2)Gal(b1-4)GlcNAc(b1-3)Gal(b1-4)GlcNAc
# Outline: as §1
# [3] = molecular target: Fuc(a1-2)Gal6S(b1-4)GlcNAc
# Outline: as §1
# [4] = molecular target: Fuc(a1-2)[Gal(a1-3)]Gal(b1-3)GlcNAc
# Outline: as §1
# [5] = molecular target: Fuc(a1-2)[Gal(a1-3)]Gal(b1-4)Glc
# Outline: as §1
# [6] = molecular target: Fuc(a1-2)[Gal(a1-3)]Gal(b1-4)GlcNAc
# Outline: as §1
# [7] = molecular target: Fuc(a1-3)[Gal(b1-4)]Glc6S
# Outline: as §1
# [8] = molecular target: Fuc(a1-3)[Gal(b1-4)]GlcNAc(b1-3)Gal(b1-3)[Fuc(a1-4)]GlcNAc
# Outline: as §1
# [9] = molecular target: Fuc(a1-3)[Gal(b1-4)]GlcNAc(b1-4)Gal(b1-4)[Fuc(a1-3)]GlcNAc(b1-4)Gal(b1-4)[Fuc(a1-3)]GlcNAc
# Outline: as §1
# [10] = molecular target: Gal(a1-3)Gal(b1-4)[Fuc(a1-3)]GalNAc
# Outline: as §1
# [11] = molecular target: Gal(a1-3)[Gal(a1-4)]Gal(b1-4)GlcNAc
# Outline: as §1
# Gal(a1-4)Gal(b1-4)Gal = molecular target: Gal(a1-4)Gal(b1-4)Gal
# Outline: as §1
# Gal(a1-4)Gal(b1-4)GalNAc = molecular target: Gal(a1-4)Gal(b1-4)GalNAc
# Outline: as §1
# Gal(b1-3)Gal = molecular target: Gal(b1-3)Gal
# Outline: as §1
# [12] = molecular target: Gal(b1-3)[Fuc(a1-4)]GlcNAc(b1-3)Gal(b1-4)GlcNAc
# Outline: as §1
# [13] = molecular target: Gal(b1-4)GlcNAc(b1-3)Gal(b1-4)GlcNAc
# Outline: as §1
# [14] = molecular target: Gal3S(b1-3)[Fuc(a1-4)]GlcNAc
# Outline: as §1
# GalNAc(a1-3)GalNAc = molecular target: GalNAc(a1-3)GalNAc
# Outline: as §1
# [15] = molecular target: GlcNAc(b1-2)Man(a1-3)[GlcNAc(b1-2)Man(a1-6)]Man(b1-4)GlcNAc(b1-4)GlcNAc
# Outline: as §1
# GlcNAc(b1-3)Gal = molecular target: GlcNAc(b1-3)Gal
# Outline: as §1
# GlcNAc(b1-3)GalNAc = molecular target: GlcNAc(b1-3)GalNAc
# Outline: as §1
# GlcNAc(b1-6)GalNAc = molecular target: GlcNAc(b1-6)GalNAc
# Outline: as §1
# Man(a1-2)Man(a1-3)Man = molecular target: Man(a1-2)Man(a1-3)Man
# Outline: as §1
# [16] = molecular target: Neu5Ac(a2-3)Gal(b1-4)GlcNAc(b1-3)Gal(b1-4)GlcNAc
# Outline: as §1
# [17] = molecular target: Neu5Ac(a2-3)Gal(b1-4)[Fuc(a1-3)]GlcNAc(b1-3)Gal
# Outline: as §1
# [18] = molecular target: Neu5Ac(a2-3)Gal(b1-4)[Fuc(a1-3)]GlcNAc(b1-3)Gal(b1-4)GlcNAc
# Outline: as §1
# [19] = molecular target: Neu5Ac(a2-3)Gal6S(b1-4)GlcNAc
# Outline: as §1
# [20] = molecular target: Neu5Ac(a2-8)Neu5Ac(a2-3)[GalNAc(b1-4)]Gal(b1-4)Glc
# Outline: as §1
# [21] = molecular target: Neu5Gc(a2-6)Gal(b1-4)GlcNAc
# Outline: as §1
binder,measurement,setting,value
B1,glycan array binding signal (z-score),[1],-0.463
same,glycan array binding signal (z-score),[2],-0.26
same,glycan array binding signal (z-score),[3],-0.274
same,glycan array binding signal (z-score),[4],8.27
same,glycan array binding signal (z-score),[5],6.99
same,glycan array binding signal (z-score),[6],7.65
same,glycan array binding signal (z-score),[7],0.706
same,glycan array binding signal (z-score),[8],0.936
same,glycan array binding signal (z-score),[9],-0.319
same,glycan array binding signal (z-score),[10],-0.365
same,glycan array binding signal (z-score),[11],-0.273
same,glycan array binding signal (z-score),Gal(a1-4)Gal(b1-4)Gal,-0.196
same,glycan array binding signal (z-score),Gal(a1-4)Gal(b1-4)GalNAc,-0.481
same,glycan array binding signal (z-score),Gal(b1-3)Gal,0.071
same,glycan array binding signal (z-score),[12],0.056
same,glycan array binding signal (z-score),[13],-0.325
same,glycan array binding signal (z-score),[14],0.072
same,glycan array binding signal (z-score),GalNAc(a1-3)GalNAc,-0.398
same,glycan array binding signal (z-score),[15],-0.223
same,glycan array binding signal (z-score),GlcNAc(b1-3)Gal,0.066
same,glycan array binding signal (z-score),GlcNAc(b1-3)GalNAc,0.032
same,glycan array binding signal (z-score),GlcNAc(b1-6)GalNAc,-0.197
same,glycan array binding signal (z-score),Man(a1-2)Man(a1-3)Man,-0.128
same,glycan array binding signal (z-score),[16],-0.3
same,glycan array binding signal (z-score),[17],0.239
same,glycan array binding signal (z-score),[18],0.148
same,glycan array binding signal (z-score),[19],-0.073
same,glycan array binding signal (z-score),[20],-0.271
same,glycan array binding signal (z-score),[21],0.622
